Compounds without any hit were thinned out: in the full panel of roughly 83,000, 20% have a hit.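 Negative percent growth values reflect cell death: -40 means 40% of the cells present at the start died, and -100 means all died.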 A number with no mark means an inactive call. Calls of active or inactive are those of the source. The calls were made as follows: active = growth percent below 10; inactive = the rest.
Tests used:
Test in all cases: NCI-60 one-dose screen, 48 h (100 = growth as untreated, 0 = no growth, -100 = all killed)
Settings in all cases: 10 µM unless noted
SR leukemia = system: SR leukemia
RPMI-8226 leukemia = system: RPMI-8226 leukemia
OVCAR-8 ovarian = system: OVCAR-8 ovarian
OVCAR-5 ovarian = system: OVCAR-5 ovarian
OVCAR-4 ovarian = system: OVCAR-4 ovarian
SK-OV-3 ovarian = system: SK-OV-3 ovarian
IGROV1 ovarian = system: IGROV1 ovarian
OVCAR-3 ovarian = system: OVCAR-3 ovarian
HS 578T breast = system: HS 578T breast
NCI/ADR-RES ovarian = system: NCI/ADR-RES ovarian
T-47D breast = system: T-47D breast
BT-549 breast = system: BT-549 breast
MDA-MB-435 melanoma = system: MDA-MB-435 melanoma
MCF7 breast = system: MCF7 breast
HCT-116 colon = system: HCT-116 colon
HCC-2998 colon = system: HCC-2998 colon
KM12 colon = system: KM12 colon
SW-620 colon = system: SW-620 colon

SMILES | growth (SR leukemia) | growth (RPMI-8226 leukemia) | growth (OVCAR-8 ovarian) | growth (OVCAR-5 ovarian) | growth (OVCAR-4 ovarian) | growth (SK-OV-3 ovarian) | growth (IGROV1 ovarian) | growth (OVCAR-3 ovarian) | growth (HS 578T breast) | growth (NCI/ADR-RES ovarian) | growth (T-47D breast) | growth (BT-549 breast) | growth (MDA-MB-435 melanoma) | growth (MCF7 breast) | growth (HCT-116 colon) | growth (HCC-2998 colon) | growth (KM12 colon) | growth (SW-620 colon)
Nc1nc2ccc3[nH]ncc3c2c2c1CCCC2 | -16.6% (active) | 6.83% (active) | 7.6% (active) | 8.24% (active) | 16.2% | 16.6% | 8.21% (active) | 5.2% (active) | -9.88% (active) | 2.46% (active) | 11% | -9.88% (active) | 6.3% (active) | 7.3% (active) | 1.33% (active) | 9.63% (active) | -1.31% (active) | –
CCOC(=O)c1cc(C(=O)c2ccc(O)c(O)c2)n2ccc(-c3ccn4c(C(=O)c5ccc(O)c(O)c5)cc(C(=O)OCC)c4c3)cc12 | 62.3% | 74.4% | 91.4% | 121% | 86.5% | 100% | 87.4% | 101% | 85.8% | 102% | 77.4% | 96% | 99.9% | 99.1% | – | – | 97% | 96.1%
Cc1ccccc1COc1ccc(-c2onc(C)c2-c2ccc(Cl)cc2)cc1 | 34% | 81% | 75.8% | 87.6% | 82.7% | 59.5% | 52.5% | 20.7% | 59.4% | 39.2% | 61.1% | 66.2% | -1.01% (active) | – | 34% | 86.6% | 54.3% | –
O=C(CCl)Oc1ccc(-c2ccccc2)c(Br)c1 | 96.9% | 106% | 103% | 107% | 105% | 104% | 112% | 108% | 108% | 103% | 103% | 104% | 104% | – | 108% | 109% | 104% | 104%
CCCOc1cc2ccccc2cc1C(=O)Nc1nc(N)c2c(ccc3nccc32)[nH]1 | -16.2% (active) | -40.5% (active) | -49% (active) | -67.7% (active) | -50.9% (active) | -77.2% (active) | -47% (active) | -60.5% (active) | -56.1% (active) | -8.57% (active) | -51% (active) | -41% (active) | -94.5% (active) | – | -58.9% (active) | -68.3% (active) | -72.8% (active) | -80.4% (active)
COc1nc2c(c(=O)n1C)CN(Cc1ccccc1)C=N2 | 98.7% | 86.6% | 96.7% | 105% | 116% | 87.3% | 93.7% | 105% | 113% | 113% | 67.1% | -4.81% (active) | 117% | – | 107% | 113% | 98.9% | 99.6%
CC/C=C\C/C=C\C[C@H]1C/C=C2/C(=O)C=C[C@@H]2C/C=C\CCC(=O)O1 | 0.464% (active) | -14.6% (active) | 7.21% (active) | 44.6% | 26.7% | 40.9% | 13.1% | 2.66% (active) | 43.6% | 17.9% | 23.4% | -3.33% (active) | 0.314% (active) | 26.1% | – | – | -27.8% (active) | 8.89% (active)
Cc1[nH]c(-c2ccc3cc[nH]c3c2)c2c1C(=O)CCCC2 | 50.9% | 21.9% | 46.4% | 78.2% | 48.5% | 25.5% | 36.9% | 51% | 21.9% | 40.7% | 32.1% | 68.3% | 25.2% | 19.5% | 38.9% | 57.7% | 47.8% | –
Cc1cc(N[C@@H]2CCC[C@H](Nc3ccnc4cc(Cl)ccc34)C2)nc(N2CCCCCC2)n1 | -57.4% (active) | -52.2% (active) | -43% (active) | -15.8% (active) | -5.16% (active) | -51.9% (active) | -45.5% (active) | -58.8% (active) | – | -39.8% (active) | -41.8% (active) | -87.9% (active) | -91.7% (active) | -63.1% (active) | -88.6% (active) | -83.7% (active) | -39% (active) | -76.5% (active)
COc1ccc(C(=O)c2sc3nc4c(c(-c5cccnc5)c3c2N)CCCC4)cc1OC | 37.8% | 4.67% (active) | 85% | 86.4% | 74% | 104% | 117% | 89.9% | 65.8% | 89.3% | – | 74.6% | 91.7% | 90.2% | 88.2% | 110% | 76.3% | 107%
Cn1c(NCCc2ccc(O)c(O)c2)nc2c1c(=O)n(Cc1ccc(Cl)c(Cl)c1)c(=O)n2C | 56% | 19.1% | 74.4% | 83.1% | 52.8% | 81% | 32% | 64.9% | 75.6% | 77.3% | 58% | – | 73% | 79% | 64.8% | 90.6% | 71.9% | 76.5%
CS(=O)(=O)c1ccc(-n2nc(-c3ccc(Br)cc3)c3ccccc3c2=O)cc1 | 110% | 99.8% | 100% | 108% | 97.8% | 94.3% | 109% | 102% | 100% | – | 86.5% | 91.1% | 103% | 85.9% | 96.7% | 98% | 102% | 104%
CCOc1cc2c(cc1OCC)C(c1cc(OC)c(O)cc1Cl)NCC2 (stereo not given) | 98.7% | 94% | 90.8% | 85.9% | 89.2% | 103% | 90.5% | 98.6% | 106% | – | 85.4% | 102% | 77.5% | 93.5% | 76.3% | 63.2% | 88.9% | 99.3%
CCN(CC)c1ccc(/C=N\NC(=O)/C=C/C=C/c2ccc3c(c2)OCO3)c(O)c1 | 17.6% | 53.6% | 32.9% | 60.9% | 15.3% | 39.5% | 38.2% | 4.95% (active) | 68.1% | 17.6% | 26.3% | – | 48.9% | 19.5% | 7.86% (active) | – | 30.2% | 32.3%
CC1=C[C@H]2c3c(c(O)c(O)c4oc5c(C)cccc5c(=O)c34)[C@H](c3cc(O)c(O)c4oc5c(C)cccc5c(=O)c34)[C@H]2C(C)(C)C1 | 3.62% (active) | 23.4% | 18.1% | 30.4% | 11.3% | 19.1% | 1.21% (active) | 13.8% | – | 4.23% (active) | 13.7% | 27.2% | -17.3% (active) | 9.38% (active) | 1.97% (active) | 11.2% | 7.31% (active) | 18.7%
Nc1n[nH]c2ccc([C@@H]3Nc4ccc5cn[nH]c5c4[C@H]4C5CCC(C5)[C@@H]34)cc12 (stereo not given in full) | 14.3% | 40.3% | 35.5% | 40.3% | 35.2% | 37.7% | 22.1% | -5.18% (active) | – | 20.7% | 57.5% | 20.9% | -47.7% (active) | 15.2% | 12.9% | 24.3% | 17.6% | 19%
C#CCOc1ccc2ncnc(Nc3cccc(CNC(=O)C=C)c3)c2c1 | 103% [8.25 µM] | 101% [8.25 µM] | 95.8% [8.25 µM] | 100% [8.25 µM] | 92.5% [8.25 µM] | 107% [8.25 µM] | 88.8% [8.25 µM] | 104% [8.25 µM] | 91.9% [8.25 µM] | 107% [8.25 µM] | 87.9% [8.25 µM] | – | 97.1% [8.25 µM] | 87% [8.25 µM] | 104% [8.25 µM] | 106% [8.25 µM] | 109% [8.25 µM] | 107% [8.25 µM]

— PubChem BioAssay (NCI)
